Experimental findings from PubChem BioAssay (NCATS) are described below.

Records with an inconclusive call do not appear. Unmarked numbers belong to inactive results. Activity calls are given as the source filed them. The call rests on the fitted dose curve; in most records, active means well fitted curve in the direction sought with a large enough effect; inconclusive means small, poorly fitted or top-dose-only effect, or another doubt; inactive means no such curve, though single readings can be large; an effect the other way counts as inactive or inconclusive.

In assay [1] the target is Rap guanine nucleotide exchange factor 3 (Homo sapiens) (UniProt O95398). In words: Confirmatory qHTS for antagonist of cAMP-regulated guanine nucleotide exchange factor 3 (EPAC1) (AID 1645880).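 Further: plate controls were DMSO only for no effect and full effect of the ATA control for full effect; nearly all actives have a fitted effect of over 55% in size.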 The settings on record: EPAC1 Rap1B-BODIPY-GDP exchange, fluorescence; activity, negative = inhibition: at 115 µM (top of the series). The gist of the method:
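Nucleotide exchange uses 100 nM EPAC1, 250 nM RAP1B-BODIPY-GDP and 50 uM GDP, with compounds in a concentration-titration series. After 5 min at room temperature, fluorescence (480 nm ex/540 nm em) is read every 5 min for 30 min. Data are normalized to control ATA and DMSO.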
(In qHTS, concentration-response curves come from the screen itself.)

Assay [2] addresses Rap guanine nucleotide exchange factor 4 (Homo sapiens) (UniProt Q8WZA2). Description: Confirmatory qHTS for antagonist of cAMP-regulated guanine nucleotide exchange factor 4 (EPAC2) (AID 1645885). Further: nearly all actives have a fitted effect of over 25% in size. Further: potency means the concentration at half of the fitted maximal effect. On activity change, negative = inhibition: on the % scale 0 is the no-effect control and ±100 the full control effect.
The target is the same in assay [3]. In words: Confirmatory qHTS for agonist of cAMP-regulated guanine nucleotide exchange factor 4 (EPAC2) (AID 1645884).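 Further: nucleotide exchange releases bodipy-GDP from Rap1 and this lowers its fluorescence; nearly all actives have a fitted effect of over 65% in size.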 Further: potency means the concentration at half of the fitted maximal effect. On activation: on the % scale 0 is the no-effect control and ±100 the full control effect.
The target of assay [4] is Rap guanine nucleotide exchange factor 3 (Homo sapiens) (UniProt O95398). In words: Counterscreen qHTS for antagonist of cAMP-regulated guanine nucleotide exchange factor 3 (EPAC1) (AID 1645888).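 Further: fluorescence loss as bound BODIPY-GDP is released from Rap1B; % of control where 0% means no effect.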 The gist of the method:
(§1)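 Rap1B–BODIPY-GDP (250 nM) with 50 uM GDP; compounds pin-transferred to 9.74 nM–152 uM final (activator) or from 7.32 nM upwards (inhibitor). Fluorescence Ex/Em 480/540 nm read at 5 and 30 min, then after adding cAMP or buffer, at room temperature.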
Background: Counterscreens check selectivity or assay interference.

The target is the same in assay [5]. In words: Counterscreen qHTS for agonist of cAMP-regulated guanine nucleotide exchange factor 3 (EPAC1) (AID 1645889). Further: nearly all actives have a fitted effect of over 40% in size. Further: potency means the concentration at half of the fitted maximal effect. On activation: % of control where 0% means no effect. The gist of the method:
as §1

Assay [6] deals with Tumor susceptibility gene 101 protein (Homo sapiens) (UniProt Q99816). Description: qHTS Assay for Iinhibitors of HIV-1 Budding by Blocking the Interaction of PTAP/TSG101: Hit Validation (AID 651600). Further: on the % scale 0 is the no-effect control and ±100 the full control effect; nearly all actives have a fitted effect of over 70% in size. The gist of the method: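 Displacement of a FITC-labeled PTAP-motif peptide (50 nM) from the Tsg101 binding domain (10 uM) was monitored by fluorescence polarization after a 20 min room-temperature incubation.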
Tumor susceptibility gene 101 protein (Homo sapiens), sequence (Q99816 whole entry, looked up, the tested form may be a part): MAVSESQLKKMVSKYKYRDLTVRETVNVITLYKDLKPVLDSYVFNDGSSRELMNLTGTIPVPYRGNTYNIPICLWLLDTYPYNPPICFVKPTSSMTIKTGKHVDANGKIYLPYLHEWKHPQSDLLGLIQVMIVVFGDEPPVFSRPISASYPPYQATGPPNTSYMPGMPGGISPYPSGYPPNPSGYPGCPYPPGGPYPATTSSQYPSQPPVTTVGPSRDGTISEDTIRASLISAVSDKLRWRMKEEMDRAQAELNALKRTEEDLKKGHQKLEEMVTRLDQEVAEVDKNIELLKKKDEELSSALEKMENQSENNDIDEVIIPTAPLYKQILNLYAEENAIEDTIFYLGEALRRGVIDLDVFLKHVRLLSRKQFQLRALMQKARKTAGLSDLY

Rap guanine nucleotide exchange factor 3 (Homo sapiens), sequence (O95398 whole entry, looked up): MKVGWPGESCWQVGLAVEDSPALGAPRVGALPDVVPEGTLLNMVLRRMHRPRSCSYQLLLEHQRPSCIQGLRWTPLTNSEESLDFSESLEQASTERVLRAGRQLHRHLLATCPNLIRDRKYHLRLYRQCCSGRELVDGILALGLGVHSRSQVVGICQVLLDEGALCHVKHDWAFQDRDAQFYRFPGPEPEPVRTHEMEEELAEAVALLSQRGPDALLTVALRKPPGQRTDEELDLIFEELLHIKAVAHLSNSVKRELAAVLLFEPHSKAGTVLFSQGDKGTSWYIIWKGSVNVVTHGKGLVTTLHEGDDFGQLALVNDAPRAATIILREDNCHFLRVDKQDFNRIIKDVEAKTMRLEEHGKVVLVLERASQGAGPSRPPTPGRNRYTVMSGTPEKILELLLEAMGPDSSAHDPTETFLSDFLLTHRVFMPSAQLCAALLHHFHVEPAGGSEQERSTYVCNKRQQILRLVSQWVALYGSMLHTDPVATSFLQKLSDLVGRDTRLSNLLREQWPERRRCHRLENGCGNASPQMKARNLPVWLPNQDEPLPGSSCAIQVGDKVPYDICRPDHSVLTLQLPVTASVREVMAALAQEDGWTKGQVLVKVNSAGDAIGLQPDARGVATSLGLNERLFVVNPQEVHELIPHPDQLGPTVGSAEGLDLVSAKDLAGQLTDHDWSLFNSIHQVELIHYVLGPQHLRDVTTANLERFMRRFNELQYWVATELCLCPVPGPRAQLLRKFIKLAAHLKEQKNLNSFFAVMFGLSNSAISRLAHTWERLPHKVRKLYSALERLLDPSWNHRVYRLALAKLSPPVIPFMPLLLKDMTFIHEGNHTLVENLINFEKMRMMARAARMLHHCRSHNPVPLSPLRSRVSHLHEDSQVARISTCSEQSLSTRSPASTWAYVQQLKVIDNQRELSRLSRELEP
Rap guanine nucleotide exchange factor 4 (Homo sapiens), sequence (Q8WZA2 whole entry, looked up): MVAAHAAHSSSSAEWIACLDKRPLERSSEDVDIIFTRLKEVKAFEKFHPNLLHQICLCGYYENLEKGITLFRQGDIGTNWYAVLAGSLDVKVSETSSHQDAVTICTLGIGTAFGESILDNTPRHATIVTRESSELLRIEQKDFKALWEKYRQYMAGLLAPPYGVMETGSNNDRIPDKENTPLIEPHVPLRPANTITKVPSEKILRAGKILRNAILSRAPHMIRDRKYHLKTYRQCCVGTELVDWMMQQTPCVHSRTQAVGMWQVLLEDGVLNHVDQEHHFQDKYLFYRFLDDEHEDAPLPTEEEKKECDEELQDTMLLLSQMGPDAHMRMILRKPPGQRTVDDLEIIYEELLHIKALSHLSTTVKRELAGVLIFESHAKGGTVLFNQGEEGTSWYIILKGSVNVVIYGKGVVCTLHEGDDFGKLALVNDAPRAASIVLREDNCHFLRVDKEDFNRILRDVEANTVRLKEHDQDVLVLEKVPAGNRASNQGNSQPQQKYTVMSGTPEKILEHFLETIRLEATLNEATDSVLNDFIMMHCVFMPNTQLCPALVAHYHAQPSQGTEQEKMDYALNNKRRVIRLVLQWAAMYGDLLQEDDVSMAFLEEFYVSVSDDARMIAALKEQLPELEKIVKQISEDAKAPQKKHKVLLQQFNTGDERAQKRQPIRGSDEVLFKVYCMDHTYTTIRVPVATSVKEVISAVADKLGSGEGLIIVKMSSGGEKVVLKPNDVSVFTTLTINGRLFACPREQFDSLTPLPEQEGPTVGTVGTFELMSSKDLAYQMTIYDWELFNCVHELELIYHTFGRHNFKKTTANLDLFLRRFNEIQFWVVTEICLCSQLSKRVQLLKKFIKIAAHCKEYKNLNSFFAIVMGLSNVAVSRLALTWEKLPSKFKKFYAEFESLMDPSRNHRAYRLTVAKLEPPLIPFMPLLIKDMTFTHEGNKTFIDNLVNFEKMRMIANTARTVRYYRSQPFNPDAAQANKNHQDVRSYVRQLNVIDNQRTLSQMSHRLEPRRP

As to `Cc1cc(N(C)C)c(C)cc1/C=C/c1ccnc2ccccc12`, the Potency entry in assay [1] and in assay [2] was “inactive” in each case.
Consider `O=C1c2ccccc2-c2onc3c(Br)cc(NC4CCCCC4)c1c23`, for which the Potency result in assay [1], in assay [3], in assay [4] and in assay [5] was “inactive” throughout.
On to `CC(=Nc1ccc(C)cc1C)c1sc2ccccc2c1O`, for which the Potency result in assay [6], in assay [1] and in assay [4] was “inactive” in each case. In assay [3], the Potency was 100 µM (active).
Turning to `COCc1c(C(=O)N2CCc3ccccc32)oc2ccccc12`, the Potency result in assay [1] and in assay [4] was “inactive” throughout. The Potency in assay [3] was 112 µM (active).
Take `CC(C)CC(=NNC(=O)c1ccncc1)c1cc(Cl)ccc1O`: the Potency result in assay [1] and in assay [4] was “inactive” in each case. Further, in assay [3], the Potency was 100 µM (active).
Turning to `CCCN1CC=C2C(C#N)=C(N)C(C#N)(C#N)C(c3cccc(OC)c3OC)C2C1` (configuration not stated), the Potency entry in assay [1] and in assay [4] was “inactive” in each case. Also, the Potency in assay [2] was 12 µM (active).
With `COc1ccc(/C=C2\C(=O)NC(=O)c3ccccc32)cc1OC`, the Potency entry in assay [1], in assay [3] and in assay [4] was “inactive” each time.
`COC(=O)C1=NN(c2ccc(C)cc2)C2(S1)SC(C(C)=O)=C(C)N2c1ccccc1` (configuration not stated): the Potency result in assay [1], in assay [4] and in assay [5] was “inactive” throughout. In addition, in assay [3], the Potency is 100 µM (active).
For `COc1cc2c(cc1OC)C1(C)N(CC2)C(C(C)=O)=NN1c1ccc(Cl)cc1` (configuration not stated), the Potency entry in assay [1] is “inactive”. Moreover, the activation in assay [3] was 18% [at 17.1 µM, percent relative to cAMP agonist control]. Further, the activity change, negative = inhibition in assay [4] is 5.93% [at 30.8 µM]. Further, the Potency in assay [5] was 3.55 µM (active).
For `CN(C)c1ccc(-c2cc3ccccc3c(=O)o2)cc1`, the Potency result in assay [1], in assay [2] and in assay [4] was “inactive” each time.
As for `CC(C)N1CCc2c(sc(NC(=O)c3ccc(C(=O)c4ccccc4)cc3)c2C(N)=O)C1`, the Potency entry in assay [1], in assay [2] and in assay [4] was “inactive” each time.
On to `N=C1/C(=C\c2coc3ccccc3c2=O)C(=O)N=C2SC=CN12`, for which the Potency result in assay [1] and in assay [2] was “inactive” each time. In addition, the activity change, negative = inhibition in assay [4] is 46.8% [at 30.8 µM].
On to `COCCN1C(=O)/C(=C/c2ccc(N3CCCC3)cc2)SC1=S`, for which the Potency result in assay [1] and in assay [4] was “inactive” throughout. Besides, the Potency in assay [3] was 112 µM (active).
